Source: PubChem BioAssay (National Center for Advancing Translational Sciences (NCATS))
Sampled rows, rich in hits. Any-hit rate of the full collection: about 2.4%.
D2 PAM-1: Beta-Arrestin HTS for Positive Allosteric Modulators of the Human D2 Dopamine Receptor: Potentiators | DiscoveRx D2 beta-arrestin cells, luminescence, 90 min; 100% = 57 uM dopamine signal | potentiation, % (test concentration not listed) | 360,000 tested, 0.23% active | AID 624464, 2012; in the data active = potentiation above about 50%
Target sequence (P14416 whole entry, looked up): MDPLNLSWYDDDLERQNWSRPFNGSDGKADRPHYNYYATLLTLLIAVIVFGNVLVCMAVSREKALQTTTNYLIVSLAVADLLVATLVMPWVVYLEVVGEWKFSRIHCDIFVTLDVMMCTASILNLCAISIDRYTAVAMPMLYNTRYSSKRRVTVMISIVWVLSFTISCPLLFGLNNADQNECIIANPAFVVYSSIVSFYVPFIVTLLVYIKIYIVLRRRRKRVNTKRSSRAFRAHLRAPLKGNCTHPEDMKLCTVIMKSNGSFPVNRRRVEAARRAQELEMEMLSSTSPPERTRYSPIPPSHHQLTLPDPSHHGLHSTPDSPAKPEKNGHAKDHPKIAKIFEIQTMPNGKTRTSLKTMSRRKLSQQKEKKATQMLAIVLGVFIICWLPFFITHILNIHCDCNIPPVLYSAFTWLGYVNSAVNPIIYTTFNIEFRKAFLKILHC
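D2 cells co-treated with compound plus 50 nM dopamine (EC20) for 90 min at 37 deg C to detect potentiation. Beta-arrestin recruitment was read as enzyme-fragment luminescence after 1 h at ambient temperature. Full response was set by 57 uM dopamine.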
D2 antagonist: HTS Assay for Allosteric Antagonists of the Human D2 Dopamine Receptor: Primary Screen for Antagonists; D(2) dopamine receptor (Homo sapiens), P14416; HEK293 TREx D2 cells, calcium flux, dopamine EC80; inhibition, % at 10 µM; 340,000 tested, 2% active; AID 485344, 2010; in the data active = inhibition above about 30%; inactive = below that, where a call was filed; note: 0% is about no effect
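Antagonism is scored as inhibition of an EC80 dopamine-evoked calcium signal in a force-coupled, tetracycline-inducible HEK293 T-REx D2 line, with compound present 180 s before agonist.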
D2 ag-1: HTS Assay for Allosteric Agonists of the Human D2 Dopamine Receptor: Primary Screen for Agonists. D(2) dopamine receptor (Homo sapiens), P14416. HEK293 T-REx D2 cells, calcium flux agonist mode. activation, % at 2 µM. 340,000 tested, 0.53% active. AID 485358, 2010;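 active = activation over 3 SD above normal in the single-dose calcium agonist read, cut at about 30% in these data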; note: 0% is about no effect
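Tetracycline-induced HEK293 Trex cells with D2 receptor force-coupled to calcium signaling, plated overnight at 30 C and loaded with no-wash calcium dye. Calcium flux read kinetically for 180 s after compound addition; responses flag agonists.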
D2 ag-2: Beta-Arrestin HTS for Positive Allosteric Modulators of the Human D2 Dopamine Receptor: Agonists; D(2) dopamine receptor (Homo sapiens), P14416; DiscoveRx PathHunter D2 beta-arrestin, luminescence, 90 min; 100% = 57 uM dopamine signal; activation, % (test concentration not listed); 360,000 tested, 0.084% active; in the data active = activation above about 40%
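Agonist mode: compounds alone added to overnight-plated D2 PathHunter cells for 90 min at 37 C, with 57 uM final dopamine (EC100) defining full response. Beta-arrestin recruitment detected by chemiluminescent reagent, read after 1 h at ambient temperature.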
D2 PAM-2: HTS Assay for Positive Allosteric Modulators of the Human D2 Dopamine Receptor: Primary Screen for Potentiators; D(2) dopamine receptor (Homo sapiens), P14416; HEK293 T-REx D2, calcium flux, EC20 dopamine potentiation; potentiation, % at 10 µM; 340,000 tested, 0.34% active; AID 485347, 2010;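 active = potentiation over 3 SD above the plate norm, cut at about 30% in these data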; note: 0% is about no effect
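Using a no-wash calcium dye in inducible, force-coupled HEK293 Trex cells expressing D2, we tracked fluorescence each second for 180 s after compound, then for 180 s after EC20 dopamine to detect augmented signalling.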
Starred values were filed as active, the others as inactive.

How did CCn1cc(S(=O)(=O)c2ccc(Cl)cc2)c(=O)c2cc(F)c(N3CCOCC3)cc21 do in these assays?
D2 ag-1: 1; D2 PAM-2: 2

Results for OCC1CCCCN1CC(O)COC(c1ccc(F)cc1)c1ccc(F)cc1 (stereo unspecified) ?
D2 PAM-1: -4; D2 antagonist: 31*; D2 ag-1: 0; D2 ag-2: -2; D2 PAM-2: -5

What do the screens show for `CSc1ccc(/C=C/C(=O)OCC(=O)N2CCN(S(=O)(=O)c3ccc(C)cc3C)CC2)cc1`?
D2 PAM-1: -4; D2 antagonist: 41*; D2 ag-1: 0; D2 ag-2: 3; D2 PAM-2: -2

What do the screens show for `O=C1CC(c2nc3ccccc3[nH]2)CN1c1cccc(C(F)(F)F)c1` (stereo unspecified)?
D2 PAM-1: -8; D2 antagonist: 33*; D2 ag-1: 1; D2 ag-2: -1; D2 PAM-2: -5

What do the screens show for `CCCc1nnc(NC(=O)Cc2coc3ccc(C(C)C)cc23)s1`?
D2 ag-1: -1; D2 PAM-2: -24

What do the screens show for `O=C(O)CCC(=O)N1CCN(Cc2ccc3c(c2)OCO3)CC1`?
D2 PAM-1: 0; D2 antagonist: 9; D2 ag-1: 5; D2 ag-2: -5; D2 PAM-2: 7

Results for Cc1cccc(C(=O)N2CCc3cc(CNC(=O)c4ccc(Br)o4)ccc32)c1 ?
D2 ag-1: 0; D2 PAM-2: 9

What do the screens show for `C=CCn1c(SCC(=O)N2c3ccccc3Sc3ccccc32)nnc1-c1ccco1`?
D2 PAM-1: -4; D2 antagonist: -9; D2 ag-1: -1; D2 ag-2: 2; D2 PAM-2: -7

Results for CCc1cnc2c(c1SCc1c(F)cccc1Cl)c(=O)n(C)c(=O)n2C ?
D2 ag-1: 1; D2 PAM-2: 0

How did COc1ccc(-n2nc(C(=O)NCC(=O)NCCc3ccc(OC)c(OC)c3)c3ccccc3c2=O)cc1Cl do in these assays?
D2 PAM-1: 23; D2 antagonist: -21; D2 ag-1: 1; D2 ag-2: inconclusive; D2 PAM-2: 55*

What do the screens show for `CC(C)(C)C(=O)NC1CCN(C(=O)N2CCCC2)CC1`?
D2 PAM-1: 5; D2 antagonist: 32*; D2 ag-1: 1; D2 ag-2: 2

What do the screens show for `COc1ccc(CCNC(=O)c2[nH]c(C)c(C(C)=O)c2C)cc1OC`?
D2 PAM-1: -14; D2 antagonist: 38*; D2 ag-1: -1; D2 ag-2: 0; D2 PAM-2: 1

What do the screens show for `COc1ccc(S(=O)(=O)NCC2CCCO2)cc1NC(=O)c1ccccc1F` (stereo unspecified)?
D2 PAM-1: -9; D2 antagonist: 36*; D2 ag-1: 0; D2 ag-2: -3; D2 PAM-2: -3

How did O=C(NCCC1CCCCN1S(=O)(=O)c1ccccc1)C(=O)NCCN1CCOCC1 (stereo unspecified) do in these assays?
D2 PAM-1: -21; D2 antagonist: 0; D2 ag-1: 1; D2 ag-2: -9; D2 PAM-2: -1

How did Nc1c(Cl)ncnc1NCCO do in these assays?
D2 PAM-1: 4; D2 antagonist: -1; D2 ag-1: 1; D2 ag-2: -5; D2 PAM-2: 2

What do the screens show for `Cc1cc(NC(=O)CCC(=O)N(Cc2ccco2)C2(C(=O)NC3CCCC3)CCCCC2)no1`?
D2 PAM-1: -10; D2 antagonist: 5; D2 ag-1: 0; D2 ag-2: -9; D2 PAM-2: 1

How did CCOc1ccc(N(CC(=O)Nc2cc(C)cc(C)c2)S(C)(=O)=O)cc1 do in these assays?
D2 PAM-1: -5; D2 antagonist: 41*; D2 ag-1: 0; D2 ag-2: 4; D2 PAM-2: -2

Results for Cc1ccc(CCNC(=O)c2ccc(CS(=O)(=O)c3ccccc3C)o2)cc1 ?
D2 PAM-1: -15; D2 antagonist: -10; D2 ag-1: 0; D2 ag-2: -2; D2 PAM-2: 47*

Results for Clc1c(Cl)c(Cl)c2n[nH]nc2c1Cl ?
D2 PAM-1: -5; D2 antagonist: 38*; D2 ag-1: 5; D2 ag-2: -5; D2 PAM-2: 1

What do the screens show for `CC(C)OP(=O)(OC(C)C)C(Nc1ccc(C(=O)O)cc1)c1ccccc1` (stereo unspecified)?
D2 PAM-1: -7; D2 antagonist: -4; D2 ag-1: 1; D2 ag-2: -7; D2 PAM-2: 30*

How did O=c1[nH]c2ccccc2nc1/C=C(\O)c1cccs1 do in these assays?
D2 PAM-1: -7; D2 antagonist: 2; D2 ag-1: 65*; D2 ag-2: -2; D2 PAM-2: -2

Results for Cn1c(CN2CCN(c3ccc(Cl)cc3)CC2)nc2ccccc21 ?
D2 PAM-1: -21; D2 antagonist: 3; D2 ag-1: 0; D2 ag-2: -2; D2 PAM-2: -6

What do the screens show for `O=C(O)c1cccc2c1C(=O)c1cc([N+](=O)[O-])cc([N+](=O)[O-])c1-2`?
D2 PAM-1: 8; D2 ag-2: 74*

What do the screens show for `Cc1nnc2c(N3CCN(c4ccc(F)cc4)CC3)nc3ccc(C(=O)c4ccccc4)cc3n12`?
D2 ag-1: -1; D2 PAM-2: -2

What do the screens show for `N#CC(C#N)=C1C=C2C=C(N3CCOCC3)CCC2CC1` (stereo unspecified)?
D2 PAM-1: 14; D2 antagonist: 65*; D2 ag-1: 132*; D2 ag-2: -3; D2 PAM-2: -26

What do the screens show for `CN(c1ccccc1)S(=O)(=O)c1cccc(NC(=O)CC(C)(C)C)c1`?
D2 PAM-1: -9; D2 antagonist: -6; D2 ag-1: -1; D2 ag-2: 0; D2 PAM-2: 4

What do the screens show for `O=C(CN1CCC(NC(=O)c2ccco2)CC1)Nc1ccccc1C(F)(F)F`?
D2 PAM-1: -6; D2 antagonist: 50*; D2 ag-1: 0; D2 ag-2: -1; D2 PAM-2: 9

What do the screens show for `Cc1cc(O)c2c(C)c(CC(=O)N3CCN(C(=O)C4COc5ccccc5O4)CC3)c(=O)oc2c1` (stereo unspecified)?
D2 PAM-1: 0; D2 antagonist: 0; D2 ag-1: -2; D2 ag-2: 1; D2 PAM-2: 3

Results for Cc1ccc(NC(=O)[C@@H]2CCCN2S(=O)(=O)c2ccccc2F)cc1 ?
D2 PAM-1: 2; D2 antagonist: -12; D2 ag-1: 1; D2 ag-2: -2; D2 PAM-2: 1

How did COc1ccc(S(=O)(=O)NCC2CCCN(C(=O)c3ccco3)C2)cc1 (stereo unspecified) do in these assays?
D2 PAM-1: -14; D2 antagonist: 32*; D2 ag-1: -1; D2 ag-2: -7; D2 PAM-2: -8

How did Cc1cc(C)c(CN2CCC(n3nccc3NC(=O)c3ccccc3Cl)CC2)cc1C do in these assays?
D2 PAM-1: -46; D2 antagonist: -8; D2 ag-1: 3; D2 ag-2: -6; D2 PAM-2: -19

Results for Cc1cc(C(=O)N2CCN(S(=O)(=O)c3ccccc3C#N)CC2)c(C)o1 ?
D2 PAM-1: -4; D2 antagonist: 23; D2 ag-1: 0; D2 ag-2: -4; D2 PAM-2: 20
